The results in this text go back to PubChem BioAssay (NCI).

Compounds without any hit were thinned out: in the full panel of roughly 79,000, 15% have a hit. A number with no mark means an inactive call. The source made the active and inactive calls. Rule as the data show it: active = growth inhibition above about 70%; inactive = the rest.

A short description of test [1]: NCI Yeast Anticancer Drug Screen. Data for the rad50 strain (AID 155).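 Also: 0% = growth of vehicle-only cultures of the same strain.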 To be noted: S. cerevisiae rad50 strain growth inhibition; at 50.0 µM; active compounds read high. In outline:
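Yeast carrying a defined DNA repair defect were exposed to test compounds, and growth was compared with vehicle-treated controls to give percent inhibition.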

The nature of test [2]: NCI Yeast Anticancer Drug Screen. Data for the mec2-1 strain (AID 157). To be noted: S. cerevisiae mec2-1 strain, at 50.0 µM, active compounds read high. In outline: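 Test agents were screened against the mec2-1 yeast strain, with defined DNA repair or cell cycle alteration. Growth was scored as inhibition against vehicle-only controls.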
Test [3] can be described thus: NCI Yeast Anticancer Drug Screen. Data for the sgs1 mgt1 strain (AID 161).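 Also: 0% = growth of cultures given vehicle only.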 The note with it: S. cerevisiae sgs1 mgt1 strain, at 50.0 µM, active compounds read high. In a few lines: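 Inhibition of yeast growth, normalised to vehicle-treated controls, is reported for a strain bearing genetic alterations in DNA damage repair.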
Test [4] can be described thus: NCI Yeast Anticancer Drug Screen. Data for the cln2 rad14 strain (AID 165).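 Also: 0% = growth equal to vehicle treated cultures.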 To be noted: S. cerevisiae cln2 rad14 strain, at 50.0 µM, active compounds read high. In outline:
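Growth of compound-exposed yeast (cln2 rad14 genotype) measured and expressed as inhibition relative to vehicle.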

Test [5] can be described thus: NCI Yeast Anticancer Drug Screen. Data for the bub3 strain (AID 167). The note with it: S. cerevisiae bub3 mutant strain, at 50.0 µM, active compounds read high. In outline:
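Compounds were applied to a genetically altered yeast strain carrying a cell-cycle control defect. Growth inhibition was scored against vehicle-treated controls.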

Test [6] can be described thus: NCI Yeast Anticancer Drug Screen. Data for the mlh1 rad18 strain (AID 175). To be noted: S. cerevisiae mlh1 rad18 strain growth inhibition; at 50.0 µM; active compounds read high. In outline: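 In this whole-cell yeast screen, a strain with altered DNA damage repair is challenged with compound, and its growth is measured against matched vehicle-treated controls.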

As to `BrCC1OCC2(CO1)COC(CBr)OC2` (stereo not given), the growth inhibition in test [1] is -11.2%; in test [2], 11.3%; in test [3], -7%; in test [4], -16%; in test [5] it was -6%; in test [6], -13.2%.
In the case of `Cc1ccc(NC(=O)CC/C(CC(=O)C(C)(C)C)=N/NC(=O)C(N)=O)cc1C`, the growth inhibition was -2.75% in test [1]; -9.95% in test [2]; 10.5% in test [3]; 10.6% in test [4]; 8.55% in test [5]; 5.1% in test [6].
`CC(=O)Oc1cc2c(cc1C(NC(N)=O)c1ccc3c(c1)OCO3)OCO2` (stereo not given): the growth inhibition is 1.95% in test [1]; 2.7% in test [2]; 1.55% in test [3]; -11.2% in test [4]; 16.4% in test [5]; 12.4% in test [6].
On to `C=CCNC(=S)NNC(=O)c1c(C)nc2sccn12`, for which the growth inhibition in test [1] is -4.75%; in test [2], -10.8%; in test [3], -12.1%; in test [4], 0.25%; in test [5] it was -14.2%; in test [6], -5.9%.
Take `COc1ccc2c(c1OC)OC1CNc3cc(C)c(C)cc3N=C1C2` (stereo not given): the growth inhibition in test [1] is 6.1%; in test [2], 3.35%; in test [3] it was 4.05%; in test [4], -42.2%; in test [5], 12.8%; in test [6], 7.35%.
Take `O=C(/C=C/c1ccccc1)CC1OC(=O)c2ccccc21` (stereo not given): the growth inhibition is 14.3% in test [1]; -15.9% in test [2]; 10.3% in test [3]; 23.1% in test [4]; 3.15% in test [5]; -20.9% in test [6].
On to `Cn1c(=S)c2[nH]c(SCCCc3ccccc3)nc2n(C)c1=O`, for which the growth inhibition is -19.4% in test [1]; -36% in test [2]; -5.8% in test [3]; -32.3% in test [4]; -25.9% in test [5]; 12.5% in test [6].
Take `CCN(CC)C1Oc2cc3c(cc2C(c2cccc(OC)c2OC)C1C)OCO3` (stereo not given): the growth inhibition in test [1] was 28.4%; in test [2] it was 28.8%; in test [3], 46.5%; in test [4], 41.7%; in test [5], 41.9%; in test [6], 63.3%.
As to `COc1ccc(-n2cnc3c(cnn3C3OC(CO)C(O)C3O)c2=O)cc1` (stereo not given), the growth inhibition in test [1] is 8.7%; in test [2], 2.95%; in test [3], 8.45%; in test [4] it was 23.3%; in test [5], -4.25%; in test [6], 3.3%.
As to `Nc1cc2c(cc1Br)-c1ccc(Br)cc1C2=O`, the growth inhibition in test [1] was -6.65%; in test [2], -6.65%; in test [3] it was -0.7%; in test [4], -30.2%; in test [5], 21.4%; in test [6], -5.25%.
For `CN(C)c1ccc(N=Nc2cccc3ncccc23)cc1`, the growth inhibition in test [1] was 2.1%; in test [2] it was 26.6%; in test [3], 67.5%; in test [4], 31.1%; in test [5], 65.5%; in test [6], 66%.
With `CC12CCC(CC1)C2(C)C`, the growth inhibition in test [1] is 5.6%; in test [2], 0.3%; in test [3] it was 0.15%; in test [4] it was -4.8%; in test [5], 4.75%; in test [6], -1.6%.
Turning to `O=Cc1cc2c(cc1-c1cc3c(cc1C=O)OCO3)OCO2`, the growth inhibition in test [1] is -3.4%; in test [2] it was 8.25%; in test [3], 6.6%; in test [4] it was 9.85%; in test [5], 13.1%; in test [6], 0.75%.
Regarding `CC(C)CC(CC(C)C)OC(=O)Nc1ccccc1`, the growth inhibition in test [1] was -1%; in test [2], 17.3%; in test [3], 9.05%; in test [4], 33.6%; in test [5] it was 30.1%; in test [6], 25.9%.
With `O=C(OCc1ccccc1)c1ccc(NCc2cc(O)ccc2O)cc1`, the growth inhibition is 88.7% (active) in test [1]; 90.7% (active) in test [2]; 89.7% (active) in test [3]; 89.6% (active) in test [4]; 88% (active) in test [5]; 92.2% (active) in test [6].
For the molecule `C[C@H](CCC(c1ccccc1)c1ccccc1)[C@H]1CC[C@H]2[C@@H]3CC[C@@H]4C[C@H](O)CC[C@]4(C)C3=CC[C@]12C`, the growth inhibition is 1.7% in test [1]; -15.3% in test [2]; 4.1% in test [3]; 24.8% in test [4]; -1.75% in test [5]; 9.45% in test [6].
Turning to `O/N=C(\c1ccccc1)c1ccc2ncccc2c1`, the growth inhibition is 37% in test [1]; 41.2% in test [2]; 27.9% in test [3]; 2.8% in test [4]; 7.45% in test [5]; 23.3% in test [6].
In the case of `COCC(C)(c1cn(C)c2ccccc12)c1cn(C)c2ccccc12`, the growth inhibition is -2.5% in test [1]; -19.2% in test [2]; -11.4% in test [3]; -17.9% in test [4]; 5.05% in test [5]; -10.1% in test [6].
For `COc1ccc(C(O)CNC(=O)c2ccccc2)cc1` (stereo not given), the growth inhibition in test [1] is 11.7%; in test [2], -4.4%; in test [3], 12.5%; in test [4], -7.2%; in test [5] it was -2.15%; in test [6], -60%.
On to `C(=C\C[P+](c1ccccc1)(c1ccccc1)c1ccccc1)/C[P+](c1ccccc1)(c1ccccc1)c1ccccc1`, for which the growth inhibition is 12.3% in test [1]; 13% in test [2]; 4.95% in test [3]; -5.55% in test [4]; -2.75% in test [5]; 27.9% in test [6].
